Test results published in PubChem BioAssay (NCI).
The panel holds about 83,000 compounds, 20% with a hit somewhere; the sample as a whole holds those more often.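 Negative percent growth values reflect cell death: -40 means 40% of the cells present at the start died, and -100 means all died.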 Activity calls are given as the source filed them. Rule for the calls: active = growth percent below 10; inactive = the rest.

System: NCI-H23 lung
Experiment: NCI-60 one-dose screen, 48 h (100 = growth as untreated, 0 = no growth, -100 = all killed)
Details: 10 µM

Structure (SMILES)	growth
C[n+]1c2ccccc2nc2ccccc21	-9.78% (active)
C=CCn1c(SCC(=O)Nc2ccc(C(=O)/C=C/c3ccc(OC)cc3)cc2)nnc1-c1ccc(OC)c(OC)c1	89.3% (inactive)
Cc1n[nH]c(C)c1N=Nc1cccc2c1C(=O)c1ccccc1C2=O	84.7% (inactive)
CC[C@H]1OC(=O)[C@H](C)[C@@H](O[C@H]2C[C@@](C)(OC)[C@@H](O)[C@H](C)O2)[C@H](C)[C@@H](O[C@@H]2O[C@H](C)C[C@H](N(C)C)[C@H]2O)[C@](C)(OC)C/C(C)=C2/O[C@@]1(C)C=C2C	83.9% (inactive)
CCOC(=O)CN(c1sc(C)c(C)c1C(=O)OCC)S(=O)(=O)c1ccc(C)cc1	94.3% (inactive)
Cc1noc(C)c1CSc1ccccc1C(=O)N1CCN(c2cccc(C(F)(F)F)c2)CC1	67.9% (inactive)
O=C(CCCSc1nc(-c2ccccc2)cc(-c2ccc(Cl)cc2)n1)NO	9.38% (active)
O=C(Nc1ccc(F)cc1)c1cc2ccccc2cc1O	61.8% (inactive)
COc1ccc(-c2cc(-c3ccccc3)nc(SCCCCCCC(=O)NO)n2)cc1	50.9% (inactive)
COc1cc2c(cc1NC(=O)C(F)(F)F)-c1ccc(NC(=O)C(F)(F)F)cc1C2	86.9% (inactive)
S=C(NCc1ccccc1)NCc1ccccc1	95% (inactive)
NNC(=O)Oc1c(Cl)cc(Cl)cc1[N+](=O)[O-]	97.8% (inactive)
Cc1c(Cl)cccc1NC(=O)CN1CCOCC1	95.9% (inactive)
O=C1c2ccccc2C(=O)N1CCCCNc1ccccc1	104% (inactive)
